From PubChem BioAssay (Tox21)
Records with an inconclusive call do not appear. Active and inactive are the calls of the source. Unless noted, calls come from the whole dose curve.

Columns and labels:
[1] = Nuclear factor erythroid 2-related factor 2/antioxidant responsive element (Nrf2/ARE) small molecule agonists: qHTS cell viability counter screen in human keratinocytes (AID 1919968; active = well fitted curve in the direction sought with a large enough effect in the repeat runs; an effect the other way counts as inactive or inconclusive; note: nearly all actives have a fitted effect of over 55% in size)
Procedure, shortened: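 Cytotoxicity was multiplexed with the Nrf2/ARE luciferase assay in the same wells. Stably transfected HaCaT keratinocytes were treated with test compounds for 23 h at 37 C. Cell viability was then measured by CellTiter-Fluor fluorescence.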

[2] = target: Gonadotropin-releasing hormone receptor (Homo sapiens) (UniProt P30968); assay: Human gonadotropin-releasing hormone receptor (GnRHR) small molecule agonists, calcium flux assay in GnRHR-HEK293 cells (AID 1920063); note: nearly all actives have a fitted effect of over 35% in size
Procedure, shortened: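 Agonist activity was measured as intracellular calcium flux in HEK293 cells engineered to stably express human GnRHR. After dye loading for 1 hour at 37 C, compounds in DMSO were added and fluorescence was followed for 3 minutes.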

[3] = target: KiSS-1 receptor (Homo sapiens) (UniProt Q969F8); assay: Human kisspeptin (KISS1R) small molecule agonists, calcium flux assay in KISS1R-HEK293 cells (AID 1920064; active = well fitted curve in the direction sought with a large enough effect in the repeat runs; an effect the other way counts as inactive or inconclusive)
Procedure, shortened: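 Agonist activity is monitored as intracellular calcium rise in engineered HEK293 cells carrying human KISS1R. Cells are dye-loaded for 1 h at 37 C before compound addition, and fluorescence is recorded for 3 min.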

[4] = G protein-coupled receptor (GPCR) small molecule agonists, calcium flux assay: HEK293 wild type cell line counter screen (AID 1920065)
Procedure, shortened: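 Seed cells, incubate 18 h (37 C, 5% CO2); add calcium dye, 1 h at 37 C; pin-transfer compounds, ATP control or DMSO; read fluorescence 480/540 nm each second for 3 min.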

[5] = p53 small molecule agonists, cell-based qHTS assay with human liver microsomes (AID 1963577)
Procedure, shortened: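 p53RE-bla reporter cells were pre-incubated 5 h at 37 C, then treated with compounds plus human liver microsomes (0.5 mg/mL final) and NADPH (0.5 mg/mL final) for 16 h at 37 C. Beta-lactamase activity was read by LiveBLAzer fluorescence after 2 h at room temperature.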

[6] = p53 small molecule agonists, cell-based qHTS assay with rat liver microsomes (AID 1963578)
Procedure, shortened: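 p53RE-bla cells were exposed to compounds together with rat liver microsomes (0.5 mg/mL final) and NADPH (0.5 mg/mL final) for 16 h at 37 C, then read by LiveBLAzer beta-lactamase fluorescence after 2 h at room temperature.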

[7] = p53 small molecule agonists, cell-based qHTS assay with human liver microsomes: qHTS cell viability counter screen (AID 1963579); note: nearly all actives have a fitted effect of over 45% in size
Procedure, shortened: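 p53RE-bla cells (4,000/well) were pre-incubated 5 h at 37 C, then given compounds in DMSO plus human liver microsomes (0.5 mg/mL final) and NADPH (0.5 mg/mL final) for 16 h at 37 C. Viability was read by CellTiter-Glo luminescence.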

[8] = p53 small molecule agonists, cell-based qHTS assay with rat liver microsomes: qHTS cell viability counter screen (AID 1963580); note: nearly all actives have a fitted effect of over 45% in size
Procedure, shortened: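 Cytotoxicity counter screen: intracellular ATP measured by CellTiter-Glo luminescence in the same wells as the beta-lactamase reporter read, on HCT-116 p53RE-bla cells exposed 16 h at 37 C to compounds with rat liver microsomes and NADPH, each 0.5 mg/mL final.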

[9] = p53 small molecule agonists, cell-based qHTS assay: qHTS cell viability counter screen (AID 1963581); note: nearly all actives have a fitted effect of over 45% in size
Procedure, shortened: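 Viability was counter-screened in parallel with the p53 agonist reporter by measuring intracellular ATP luminescence in the same HCT-116 p53RE-bla wells after 16 h compound treatment at 37 C.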

[10] = p53 small molecule agonists, cell-based qHTS assay (AID 1963582; active = well fitted activation curve with a large enough effect in the signal ratio in the repeat runs, not every such curve was filed as active; the % refers to the signal ratio)
Procedure, shortened: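 Cells carrying a p53-responsive bla reporter are treated with test compounds for 16 h at 37 C; beta-lactamase activity is then detected with LiveBLAzer B/G FRET substrate after 2 h at room temperature.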

[11] = target: 5-hydroxytryptamine receptor 2A (Homo sapiens) (UniProt P28223); assay: 5-hydroxytryptamine receptor 2A (HTR2A) small molecule antagonists, cell-based qHTS assay (AID 1963586); note: nearly all actives have a fitted effect of over 45% in size
Procedure, shortened: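 CHO cells stably expressing human HTR2A were plated for 18 h at 37 C, then loaded with calcium dye for 1 h. Compounds were preincubated 5 min at room temperature before DOI (4 nM solution) was added. Kinetic fluorescence was read for 3 min.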

[12] = target: 5-hydroxytryptamine receptor 2A (Homo sapiens) (UniProt P28223); assay: 5-hydroxytryptamine receptor 2A (HTR2A) small molecule agonists, cell-based qHTS assay (AID 1963587); note: nearly all actives have a fitted effect of over 30% in size
Procedure, shortened: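 CHO cells stably expressing human HTR2A, plated 18 h, loaded with calcium dye 1 h at 37 C. Agonist mode: compounds added and intracellular calcium fluorescence recorded kinetically for 2 min at 1 sec intervals.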

[13] = target: Muscarinic acetylcholine receptor M1 (Homo sapiens) (UniProt P11229); assay: Cholinergic receptor muscarinic 1 (CHRM1) small molecule antagonists, cell-based qHTS assay (AID 1963588); note: nearly all actives have a fitted effect of over 40% in size
Procedure, shortened: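 Compounds were tested at 15 concentrations in three independent runs. Dye-loaded CHRM1-CHO cells were exposed 5 min at room temperature before stimulation by acetylcholine added at 50nM. Intracellular calcium was read kinetically on FDSS for 3 min.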

[14] = target: Muscarinic acetylcholine receptor M1 (Homo sapiens) (UniProt P11229); assay: Cholinergic receptor muscarinic 1 (CHRM1) small molecule agonists, cell-based qHTS assay (AID 1963589); note: nearly all actives have a fitted effect of over 35% in size
Procedure, shortened: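 Cells were plated and incubated 18 h at 37 C/5% CO2, loaded with calcium dye for 1 h at 37 C, then treated with compounds in DMSO. Fluorescence was recorded kinetically at 1 sec intervals.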

[15] = cAMP Responsive Elements (CRE) small molecule agonists, cell-based qHTS assay (AID 1963590)
Procedure, shortened: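 Cells carrying a CRE-driven beta-lactamase reporter (HEK 293T) are seeded, incubated overnight (18 h), and treated with test compounds for 3 h at 37 C; reporter activity is then detected with a FRET substrate after 2 h at room temperature.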

[16] = cAMP Responsive Elements (CRE) small molecule antagonists, cell-based qHTS assay (AID 1963591; active = well fitted inhibition curve with a large enough effect in the signal ratio in the repeat runs, not every such curve was filed as active; the % refers to the signal ratio)
Procedure, shortened: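 Cells (CRE-bla HEK 293T, DMEM with 10% dialyzed FBS and 25 mM HEPES) are seeded and incubated 18 h. Compounds are added with NKH477 agonist at 0.25 uM final for 3 h, then FRET substrate for 2 h.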

[17] = target: Beta-2 adrenergic receptor (Homo sapiens) (UniProt P07550); assay: Adrenergic beta2 receptor (ADRB2) small molecule antagonists, cell-based qHTS assay (AID 1963592); note: series mostly up to about 92 µM; nearly all actives have a fitted effect of over 50% in size
Procedure, shortened: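 Assay format: CHO-ADRB2 cells, 18-20hr seeding at 37C/5% CO2, then compound plus 1nM isoproterenol agonist mix for 0.5hr RT. Homogeneous time-resolved fluorescence cAMP detection after 1hr, expressed as 665/615 nm ratio.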

[18] = target: D(2) dopamine receptor (Homo sapiens) (UniProt P14416); assay: Dopamine D2 receptor (DRD2) small molecule agonists, cell-based qHTS assay (AID 1963594); note: nearly all actives have a fitted effect of over 35% in size
Procedure, shortened: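 HEK293 cells stably expressing human DRD2, pre-treated with PDE inhibitor Ro20-1724 (0.1 mM final) and compound 10 min at room temperature, then stimulated with NKH477 (200nM […]) for 30 min. cAMP read by HTRF (665/620 nm).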

[19] = target: D(2) dopamine receptor (Homo sapiens) (UniProt P14416); assay: Dopamine D2 receptor (DRD2) small molecule antagonists, cell-based qHTS assay (AID 1963595; active = well fitted inhibition curve with a large enough effect in the signal ratio in the repeat runs, with a control signal flat; the % refers to the signal ratio)
Procedure, shortened: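 Antagonist mode in DRD2-HEK293 cells: after compound addition with 0.1 mM Ro20-1724, cells received quinpirole (12 nM) and NKH477 (200 nM) for 30 min at room temperature; HTRF cAMP read after 1 h detection.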

[20] = target: Beta-2 adrenergic receptor (Homo sapiens) (UniProt P07550); assay: Adrenergic beta2 receptor (ADRB2) small molecule agonists, cell-based qHTS assay (AID 1963593);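 note: CHO cells stably overexpressing human ADRB2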
Procedure, shortened: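 CHO cells stably over-expressing ADRB2 were plated overnight at 37C, then dosed with compounds plus a stimulation mix containing 100uM IBMX and 25uM Ro-20-1724 for 0.5hr at room temperature. cAMP was measured by HTRF competition, 1hr.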

Measured: Potency

Sequence of Muscarinic acetylcholine receptor M1 (Homo sapiens) (P11229 whole entry, looked up): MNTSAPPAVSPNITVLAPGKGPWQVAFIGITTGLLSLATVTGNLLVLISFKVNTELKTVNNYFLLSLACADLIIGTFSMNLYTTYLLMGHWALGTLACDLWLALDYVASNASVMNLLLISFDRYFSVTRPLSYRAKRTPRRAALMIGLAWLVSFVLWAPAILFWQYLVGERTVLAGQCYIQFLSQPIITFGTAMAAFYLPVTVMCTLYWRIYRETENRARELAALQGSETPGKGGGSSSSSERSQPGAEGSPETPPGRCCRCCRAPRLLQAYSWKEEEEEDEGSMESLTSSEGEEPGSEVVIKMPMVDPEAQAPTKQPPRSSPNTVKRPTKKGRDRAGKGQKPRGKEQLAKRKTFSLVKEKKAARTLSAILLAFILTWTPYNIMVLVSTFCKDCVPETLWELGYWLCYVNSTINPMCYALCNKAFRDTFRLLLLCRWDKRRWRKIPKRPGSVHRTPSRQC
Sequence of KiSS-1 receptor (Homo sapiens) (Q969F8 whole entry, looked up): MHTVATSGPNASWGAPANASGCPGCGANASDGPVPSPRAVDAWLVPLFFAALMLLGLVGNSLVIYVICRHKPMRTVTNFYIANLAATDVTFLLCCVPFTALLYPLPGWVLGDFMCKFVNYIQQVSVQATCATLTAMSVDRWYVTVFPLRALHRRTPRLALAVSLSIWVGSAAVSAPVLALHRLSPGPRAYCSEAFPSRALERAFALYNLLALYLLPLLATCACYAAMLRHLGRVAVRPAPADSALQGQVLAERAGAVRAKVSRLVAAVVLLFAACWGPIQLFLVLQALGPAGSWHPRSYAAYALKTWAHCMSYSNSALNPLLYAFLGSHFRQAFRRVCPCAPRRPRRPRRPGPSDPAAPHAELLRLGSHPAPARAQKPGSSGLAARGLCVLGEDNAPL
Sequence of 5-hydroxytryptamine receptor 2A (Homo sapiens) (P28223 whole entry, looked up): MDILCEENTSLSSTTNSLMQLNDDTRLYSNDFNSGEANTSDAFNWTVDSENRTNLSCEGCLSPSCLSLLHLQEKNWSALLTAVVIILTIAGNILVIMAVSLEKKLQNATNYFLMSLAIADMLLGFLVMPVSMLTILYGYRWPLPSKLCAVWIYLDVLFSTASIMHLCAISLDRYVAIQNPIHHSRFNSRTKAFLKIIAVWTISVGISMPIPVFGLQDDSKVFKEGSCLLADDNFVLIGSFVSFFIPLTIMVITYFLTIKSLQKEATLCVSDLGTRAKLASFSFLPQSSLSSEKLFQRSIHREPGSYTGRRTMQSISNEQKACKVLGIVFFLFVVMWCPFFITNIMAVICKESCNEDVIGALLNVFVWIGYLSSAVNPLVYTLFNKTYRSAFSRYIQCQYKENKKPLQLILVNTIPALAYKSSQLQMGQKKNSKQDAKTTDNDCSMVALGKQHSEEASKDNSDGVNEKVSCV
Sequence of Beta-2 adrenergic receptor (Homo sapiens) (P07550 whole entry, looked up): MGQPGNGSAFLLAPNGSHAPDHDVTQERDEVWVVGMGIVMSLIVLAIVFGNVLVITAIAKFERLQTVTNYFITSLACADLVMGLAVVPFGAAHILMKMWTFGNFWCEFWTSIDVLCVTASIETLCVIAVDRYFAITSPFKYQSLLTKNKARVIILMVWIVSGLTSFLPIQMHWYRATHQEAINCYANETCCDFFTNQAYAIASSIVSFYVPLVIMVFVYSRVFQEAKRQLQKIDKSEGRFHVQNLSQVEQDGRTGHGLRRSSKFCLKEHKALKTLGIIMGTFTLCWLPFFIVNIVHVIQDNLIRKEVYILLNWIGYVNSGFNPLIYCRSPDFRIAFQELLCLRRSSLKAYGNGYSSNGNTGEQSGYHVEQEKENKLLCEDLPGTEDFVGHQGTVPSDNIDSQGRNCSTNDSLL
Sequence of Gonadotropin-releasing hormone receptor (Homo sapiens) (P30968 whole entry, looked up): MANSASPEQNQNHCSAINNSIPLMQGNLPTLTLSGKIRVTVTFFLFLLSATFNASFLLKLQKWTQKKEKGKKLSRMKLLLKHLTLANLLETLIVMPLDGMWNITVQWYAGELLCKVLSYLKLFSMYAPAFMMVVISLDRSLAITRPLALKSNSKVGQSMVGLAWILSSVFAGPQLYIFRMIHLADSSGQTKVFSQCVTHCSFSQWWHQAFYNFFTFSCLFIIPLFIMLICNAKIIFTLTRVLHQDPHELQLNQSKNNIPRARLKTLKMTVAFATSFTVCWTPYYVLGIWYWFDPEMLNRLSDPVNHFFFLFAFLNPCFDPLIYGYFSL
Sequence of D(2) dopamine receptor (Homo sapiens) (P14416 whole entry, looked up): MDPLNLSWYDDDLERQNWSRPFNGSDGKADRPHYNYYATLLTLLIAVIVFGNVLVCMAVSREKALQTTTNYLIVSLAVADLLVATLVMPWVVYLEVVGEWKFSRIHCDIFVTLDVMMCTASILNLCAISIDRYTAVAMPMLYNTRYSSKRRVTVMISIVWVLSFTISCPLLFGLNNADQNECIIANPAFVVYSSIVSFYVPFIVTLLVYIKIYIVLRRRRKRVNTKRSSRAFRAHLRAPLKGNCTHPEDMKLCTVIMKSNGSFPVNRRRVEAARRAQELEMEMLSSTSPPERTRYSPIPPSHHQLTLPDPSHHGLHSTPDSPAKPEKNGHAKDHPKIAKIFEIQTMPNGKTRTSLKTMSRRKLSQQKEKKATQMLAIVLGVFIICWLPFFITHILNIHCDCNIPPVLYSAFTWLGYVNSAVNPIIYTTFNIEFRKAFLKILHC

CCC(C)(C)C1CCC(O)CC1 (stereo not given)
not listed: [20]
inactive: all other assays above

Fc1ccccc1[C@@H](F)COC1CCC(Nc2ncnc3[nH]ncc23)CC1 (stereo not given in full)
not listed: [2] | [3] | [5] | [7] | [10] | [11] | [15] | [16]
inactive: all other assays above

CCCCOc1ccc(N)cc1
not listed: [17]
inactive: all other assays above

CC(C)CCOC(=O)/C=C/c1ccccc1
inactive: all assays above

CCCCCCCCCCC1CO1 (stereo not given)
not listed: [20]
inactive: all other assays above

COC(C)CCO (stereo not given)
not listed: [18]
inactive: all other assays above

NC(=O)CCCCC1CCSS1 (stereo not given)
not listed: [20]
inactive: all other assays above

C1CCOC1
not listed: [17] | [20]
inactive: all other assays above
